{
  "source": "PubChem BioAssay AID720706",
  "about": "(Broad Institute, 2013)",
  "note": "The campaign covered roughly 350,000 compounds. About 5,500 (1.6%) were called active.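 How the source made its calls: active means significant combined selectivity score with lowered wild-type GFP, culture density cut under 30%, mutant RFP and density less affected; inactive means any of these conditions unmet.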 The entries come from a sample that favours actives as a whole.",
  "data": [
    {"experiment": "GFP drop in mixed WT/humanized-ribosome E. coli culture – GFP/RFP fluorescence, OD600, single point, bacterial rRNA inhibitor project, primary screen (AID 720706)", "conditions": "E. coli WT GFP vs humanized-ribosome RFP mutants, 24 h; GFP signal change (wild-type ribosome): stronger effect = lower value, DMSO median 0, no signal -100; OD600 change: measured here: OD600 growth, DMSO median 0, no signal -100; RFP signal change: measured here: RFP humanized mutant strains, DMSO median 0, no signal -100, concentration not given here", "units": {"OD600 change": "%", "RFP signal change": "%"}, "values": [
      {"smiles": "CCCN1C[C@@H](C)[C@@H](OC)CN(C)C(=O)c2cc(NC(=O)NC3CCCCC3)ccc2OC[C@H]1C", "GFP signal change (wild-type ribosome)": "2.68% (inactive)", "OD600 change": 4.16, "RFP signal change": -1.33},
      {"smiles": "CC(=O)NC(c1ccccc1)c1nc(-c2cccc(C(C)C)c2)cs1", "note": "(configuration not stated)", "GFP signal change (wild-type ribosome)": "2.35% (inactive)", "OD600 change": -27.5, "RFP signal change": 4.32},
      {"smiles": "CO[C@H]1CN(C)C(=O)c2ccc(NC(=O)C3CC3)cc2OC[C@H](C)N(C(=O)CN2CCOCC2)C[C@@H]1C", "GFP signal change (wild-type ribosome)": "2.07% (inactive)", "OD600 change": 1.32, "RFP signal change": -3.59},
      {"smiles": "CCOC(=O)C1=C(N)N(c2ccc(C)cc2)C2=C(C(=O)CCC2)C1c1cccs1", "note": "(configuration not stated)", "GFP signal change (wild-type ribosome)": "-21.7% (active)", "OD600 change": -17.5, "RFP signal change": 0.496},
      {"smiles": "CCc1ccccc1NC(=O)CN(C)C(=O)c1cc(C2CC2)nn1-c1ccccc1", "GFP signal change (wild-type ribosome)": "-2.02% (inactive)", "OD600 change": -16.5, "RFP signal change": 3.78},
      {"smiles": "COc1ccc(NC(=O)N(C)C[C@@H]2OCCCC[C@H](C)Oc3ccc(NS(=O)(=O)c4cn(C)cn4)cc3C(=O)N([C@@H](C)CO)C[C@@H]2C)cc1", "GFP signal change (wild-type ribosome)": "-1.73% (inactive)", "OD600 change": -0.21, "RFP signal change": 1.12},
      {"smiles": "Cc1cc(C(=O)COc2ccccc2Cl)c(C)n1C1CC1", "GFP signal change (wild-type ribosome)": "-19.2% (inactive)", "OD600 change": -34.3, "RFP signal change": 0.284},
      {"smiles": "CCN(CC)C(=O)c1sc2nc(-c3ccccc3)ccc2c1N", "GFP signal change (wild-type ribosome)": "-15.6% (active)", "OD600 change": -3.66, "RFP signal change": 4.88},
      {"smiles": "CCNC(=O)[C@H]1[C@H](CO)[C@H]2Cn3c(cccc3=O)[C@H]2N1C(=O)C1CCCC1", "GFP signal change (wild-type ribosome)": "4.25% (inactive)", "OD600 change": -2.66, "RFP signal change": -1.17},
      {"smiles": "COc1ccc(NC(=O)Nc2ccc3c(c2)C(=O)N([C@H](C)CO)C[C@@H](C)[C@H](CN(C)C(=O)Cc2ccccc2)OCCCC[C@H](C)O3)cc1", "GFP signal change (wild-type ribosome)": "-0.637% (inactive)", "OD600 change": -0.596, "RFP signal change": 2.91},
      {"smiles": "O=C(C[C@@H]1CC[C@H]2[C@@H](COC[C@@H](O)CN2C(=O)c2ccc3c(c2)OCO3)O1)NC1Cc2ccccc2C1", "GFP signal change (wild-type ribosome)": "1.47% (inactive)", "OD600 change": -6.88, "RFP signal change": -0.618},
      {"smiles": "C[C@@H]1CN([C@H](C)CO)C(=O)c2cc(NS(C)(=O)=O)ccc2O[C@H]1CN(C)C(=O)Nc1cccc2ccccc12", "GFP signal change (wild-type ribosome)": "2.55% (inactive)", "OD600 change": 10.8, "RFP signal change": 2.43},
      {"smiles": "CN(C)c1ccc(/C=C/C(=O)c2ccc(O)cc2)cc1[N+](=O)[O-]", "GFP signal change (wild-type ribosome)": "-22.5% (active)", "OD600 change": -13.8, "RFP signal change": 5.33},
      {"smiles": "N#Cc1cccc(-c2ccc(C3[C@@H]4CNC[C@H]3N4)cc2)c1", "note": "(some centres not stated)", "GFP signal change (wild-type ribosome)": "-0.575% (inactive)", "OD600 change": 6.2, "RFP signal change": 2},
      {"smiles": "CC(CNC(=O)Cn1cnc2c(OCc3ccccc3)ncnc21)c1ccccc1", "note": "(configuration not stated)", "GFP signal change (wild-type ribosome)": "8.65% (inactive)", "OD600 change": 14.8, "RFP signal change": 2.69},
      {"smiles": "O=C(O)c1ccc(N/N=C/c2cn(-c3ccccc3)nc2-c2cccs2)cc1", "GFP signal change (wild-type ribosome)": "-27.8% (active)", "OD600 change": -18.5, "RFP signal change": -5.29},
      {"smiles": "C[C@H](CO)N1C[C@H](C)[C@H](CN(C)S(=O)(=O)c2cccs2)Oc2c(NS(=O)(=O)c3ccc(Cl)cc3)cccc2C1=O", "GFP signal change (wild-type ribosome)": "-5.17% (inactive)", "OD600 change": -6.49, "RFP signal change": 3.43},
      {"smiles": "COCCNc1nc(NCc2ccc(NC(C)=O)cc2)c2sccc2n1", "GFP signal change (wild-type ribosome)": "31.4% (inactive)", "OD600 change": 15.7, "RFP signal change": 6.28},
      {"smiles": "CC1CCc2[nH]c3ccc(C(=O)N(C)CC(=O)Nc4cccc(F)c4)cc3c2C1", "note": "(configuration not stated)", "GFP signal change (wild-type ribosome)": "-34% (inactive)", "OD600 change": -74.6, "RFP signal change": -1.58}
    ]}
  ]
}
